This is a sample that favours compounds with a hit; in the whole collection about 11% have one here.
OTUD3 inh = inhibitors of human OTUD3 deubiquitinase; OTU domain-containing protein 3 (Homo sapiens), Q5T2D3; purified OTUD3, Ub-rhodamine fluorescence, 2 h; inhibition, % at 25 µM; actives 0.7% (n = 47,000)
USP30 inh = inhibitors of human USP30 deubiquitinase; actives 5.3% (n = 47,000); inhibition, % at 25 µM; purified USP30, Ub-rhodamine cleavage fluorescence; Ubiquitin carboxyl-terminal hydrolase 30 (Homo sapiens), Q70CQ3
Target sequence (Q70CQ3 whole entry, looked up): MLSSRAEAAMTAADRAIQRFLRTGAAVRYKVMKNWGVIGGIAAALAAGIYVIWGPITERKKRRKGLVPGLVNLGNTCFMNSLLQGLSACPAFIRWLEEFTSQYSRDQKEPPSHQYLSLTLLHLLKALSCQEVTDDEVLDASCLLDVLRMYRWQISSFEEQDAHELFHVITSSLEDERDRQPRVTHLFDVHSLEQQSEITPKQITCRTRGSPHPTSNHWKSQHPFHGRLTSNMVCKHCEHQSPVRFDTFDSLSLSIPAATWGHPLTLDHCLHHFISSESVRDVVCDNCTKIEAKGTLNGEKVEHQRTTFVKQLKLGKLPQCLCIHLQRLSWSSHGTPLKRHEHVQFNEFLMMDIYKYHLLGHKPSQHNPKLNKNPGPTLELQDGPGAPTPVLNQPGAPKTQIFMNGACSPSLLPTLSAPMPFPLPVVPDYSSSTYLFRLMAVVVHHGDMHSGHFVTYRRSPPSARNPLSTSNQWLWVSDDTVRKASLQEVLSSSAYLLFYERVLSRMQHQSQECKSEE
USP17 block = inhibitors of human USP17 deubiquitinase; purified USP17, Ub-rhodamine cleavage fluorescence, 3 h; inhibition, % at 50 µM; actives 6.5% (n = 47,000); AID 1645855, 2021
USP28 inh = inhibitors of human USP28 deubiquitinase | Ubiquitin carboxyl-terminal hydrolase 28 (Homo sapiens), Q96RU2 | purified USP28, Ub-rhodamine cleavage fluorescence, 30 min | inhibition, % at 25 µM | actives 3% (n = 47,000)
* marks the source's active call; other numbers are inactive results; i = inactive; / = no result given. Cut-off read from the data, not from the text of the source: active = inhibition above about 30%; inactive = the rest.

SMILES | OTUD3 inh | USP30 inh | USP17 block | USP28 inh
C/C=C1/CN2CC[C@]34C(=C(C(=O)OC)[C@H]1C[C@H]23)Nc1c(O)cccc14 | -37 | -99 | 37* | -35
CCc1ccccc1N1CC(c2nnc(NC(=O)Cc3ccc(F)cc3)s2)CC1=O (stereo not given) | -6 | -2 | -14 | -4
CN1CC[C@@H]2[C@H](C1)CN2S(=O)(=O)c1ccc(Cl)cc1 | 0 | 2 | 5 | -7
O=C1C=CC(O)C2C1CC13SSC4(CC5C(=O)C=CC(O)C5N4C1=O)C(=O)N23 (stereo not given) | 18 | 60* | -17 | 2
Cc1ccc2nc(COC(=O)C(O)(c3ccccc3)c3ccccc3)cc(=O)n2c1 | -4 | -56 | -2 | 11
CN(C)Cc1c[nH]c2c(OCc3ccccc3)cccc12 | 15 | 35* | 8 | 45*
Cn1c(=O)c2ncnnc2n(C)c1=O | 90* | 83* | 95* | 96*
C[C@@H]1CC[C@@]2(NC1)OC1CC3C4CC=C5C[C@@H](O)CC[C@]5(C)C4CC[C@]3(C)C1[C@@H]2C (stereo not given in full) | 11 | 11 | 10 | 5
CC[C@@H]1C[C@H]2CC[C@H](O2)[C@H](C)C(=O)O[C@@H](C)C[C@@H]2CC[C@@H](O2)[C@@H](C)C(=O)O[C@H](CC)C[C@H]2CC[C@H](O2)[C@H](C)C(=O)O[C@@H](C)C[C@@H]2CC[C@@H](O2)[C@@H](C)C(=O)O1 | -6 | 3 | 4 | -1
O=C1CSC(c2ccc3c(c2)OCO3)c2c(n(C3CCCCCC3)[nH]c2=O)N1 (stereo not given) | 10 | 33* | 19 | 13
Cc1cccc(OCC(=O)N2CCN(Cc3nc4cc(C(=O)N(C)C)ccc4n3C)CC2)c1 | 12 | 15 | 11 | 8
CCCCCC(O)c1c(O)cc2c(c1O)C(=O)c1c(O)cc(O)cc1C2=O (stereo not given) | -74 | i | 58* | -48
CCC(CC)n1[nH]c(=O)c2c1NC(=O)CSC2c1ccc2c(c1)OCO2 (stereo not given) | 8 | 16 | 65* | 28
Cc1cc(C)nc(-n2nc(C)c3c2NC(=O)CSC3c2ccc(F)cc2F)n1 (stereo not given) | 0 | 77* | 45* | 2
Cc1ccc(-n2c(/C=C/c3cccs3)nc3ccccc3c2=O)cc1 | 16 | 30 | 7 | 19
Cc1noc(C)c1C(=O)N1CCCC2(COCCN(C(C)C)C2)C1 (stereo not given) | 11 | 23 | 2 | 5
COC(=O)C[C@@H]1C/C=C/C(=O)O[C@H]([C@H](C)[C@@H](O)/C(C)=C/C=C/C(C)=C/c2coc(C)n2)C[C@H](O)[C@@]2(C)O[C@@H]2/C=C/[C@@H](C)[C@H](O)C1 | -27 | -101 | -48 | -33
CN(C)[C@@H]1C(=O)C(C(N)=O)=C(O)[C@@]2(O)C(=O)C3=C(O)c4c(O)cccc4[C@@](C)(O)[C@H]3C[C@@H]12 | 24 | -99 | 51* | 28
CO/C1=C\C(C)=C\[C@@H](C)[C@@H](O)[C@H](C)C/C(C)=C/C=C/[C@H](OC)[C@@H]([C@@H](C)[C@@H](O)[C@H](C)[C@@]2(O)C[C@@H](OC(=O)/C=C/C(=O)NC3=C(O)CCC3=O)[C@H](C)[C@@H](C(C)C)O2)OC1=O | 3 | -60 | 40* | 19
CCOc1ccc(C2SCC(=O)Nc3c2c(=O)[nH]n3C2CCCCCC2)cc1 (stereo not given) | -11 | -1 | 3 | -9
Cc1ccc(C2SCC(=O)Nc3c2c(=O)[nH]n3C2CCCCC2)cc1 (stereo not given) | 18 | 17 | 22 | 10
